# Source: PubChem BioAssay (National Center for Advancing Translational Sciences (NCATS))
# This is a sample that favours compounds with a hit; in the whole collection about 0.49% have one here.
# PGK inhibitor – qHTS Assay to Find Inhibitors of Phosphoglycerate Kinase; Phosphoglycerate kinase, glycosomal (Trypanosoma brucei brucei), P07378; PGK/GAPDH coupled, Kinase-Glo luminescence, 60 min; Potency, µM (titrated, usually from 57.5 µM), for the others: at the top dose activity change, negative = inhibition, actives largely listed as inhibitors; 380,000 tested, 0.043% active; AID 602233, 2012; also: potency is read from the fitted curve at half-maximal effect; % is scaled to controls: 0 for no effect and ±100 for the full control effect; nearly all actives have a fitted effect of over 60% in size
#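 Luminescent ATP detection (Kinase-Glo Plus) follows a 60-minute room-temperature incubation, with wells lacking PGK as controls. Buffer: 100 mM TEA (pH 7.6), 5 mM MgCl2, 0.01% Tween-20. Coupling enzyme GAPDH (100 nM final) supplies unstable 1,3-BPG in-well.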
# Vif-APOBEC3F blk – qHTS for Inhibitors of Vif-A3F Interactions: qHTS | HeLa A3F-eYFP + Vif (tagged APOBEC3F with the HIV-1 protein that degrades it), YFP fluorescence increase | Potency, µM (doses to about 46.1 µM), inactives show at the highest dose activity, negative = active | 390,000 tested, 0.2% active | AID 602313, 2012; also: potency is read from the fitted curve at half-maximal effect; % of control where 0% means no effect; nearly all actives have a fitted effect of over 65% in size
#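 Fluorescence increase (Ex 488/Em 500-530) after overnight compound treatment at 37 deg C flags inhibition of Vif-driven A3F-eYFP loss in stable HeLa A3F-eYFP/Vif cells seeded overnight beforehand.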
# LDHA inh – qHTS assay for inhibitors of human lactate dehydrogenase; L-lactate dehydrogenase A chain (Homo sapiens), P00338; purified LDHA, NADH/diaphorase-resazurin fluorescence; active compounds read low; activity change, % (values are at about 110 or 230 µM); 480,000 tested, 0.15% active; AID 1347041, 2019; in the data active = activity change below about -30%; inconclusive = mostly about -25% to -30%;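 also: plate controls were DMSO wells for no effect and wells without enzyme for full effect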
#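 Enzyme activity of human lactate dehydrogenase 5 (2 nM; 0.06 mM NADH, 0.2 mM pyruvate, 5 min, RT) is measured via a resazurin/diaphorase fluorescence readout of residual NADH.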
# Pin1 inhibitor – qHTS Assay to Find Inhibitors of Pin1; Peptidyl-prolyl cis-trans isomerase NIMA-interacting 1 (Homo sapiens), Q13526; AID 504891, 2011; Potency, µM (highest dose often 115 µM), for the others: top-dose activity, negative = inhibition, most hits filed as inhibitors; Pin1 FP peptide displacement, HiFluor488, 10 min; 390,000 tested, 0.009% active; active = well fitted inhibition curve with a large enough effect in the polarisation, with a control signal flat, not every such curve was filed as active; inconclusive = small, poorly fitted or top-dose-only effect, or effect the other way, or a change in a side signal; inactive = no such curve, though single readings can be large or run the other way; the % refers to the polarisation; also: potency is read from the fitted curve at half-maximal effect; % is scaled to controls: 0 for no effect and ±100 for the full control effect
# Target sequence (Q13526 whole entry, looked up): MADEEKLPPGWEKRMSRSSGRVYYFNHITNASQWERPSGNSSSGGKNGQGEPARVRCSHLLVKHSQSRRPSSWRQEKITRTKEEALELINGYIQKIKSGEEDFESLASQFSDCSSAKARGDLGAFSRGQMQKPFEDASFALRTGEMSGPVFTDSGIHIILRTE
# IDH1 R132H inh – qHTS for Inhibitors of mutant isocitrate dehydrogenase 1 (IDH1): qHTS; IDH1-R132H enzyme, NADPH consumption, diaphorase/resazurin fluorescence; 390,000 tested, 0.093% active; Potency, µM (titrated, usually from 76.6 µM), for inactives: at the top dose activity change, negative = inhibition, most hits filed as inhibitors; Isocitrate dehydrogenase [NADP] cytoplasmic (Homo sapiens), O75874; also: potency is read from the fitted curve at half-maximal effect; % is scaled to controls: 0 for no effect and ±100 for the full control effect; nearly all actives have a fitted effect of over 65% in size
# Target sequence (O75874 whole entry R132H, stated change not applied): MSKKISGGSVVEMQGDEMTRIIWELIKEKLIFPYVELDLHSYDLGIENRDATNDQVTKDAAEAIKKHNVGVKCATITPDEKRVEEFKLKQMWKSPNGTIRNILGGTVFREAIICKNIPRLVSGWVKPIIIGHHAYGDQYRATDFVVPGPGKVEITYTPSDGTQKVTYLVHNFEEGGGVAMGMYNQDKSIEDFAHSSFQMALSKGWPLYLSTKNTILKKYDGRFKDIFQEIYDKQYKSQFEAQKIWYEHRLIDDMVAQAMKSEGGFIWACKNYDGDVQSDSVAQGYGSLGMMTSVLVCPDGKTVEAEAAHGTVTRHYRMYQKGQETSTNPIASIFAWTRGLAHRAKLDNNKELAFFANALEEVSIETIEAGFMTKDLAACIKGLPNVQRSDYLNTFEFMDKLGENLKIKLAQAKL
#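 IDH1-R132H (0.5 ug/mL) preincubated 30 min with compound, then NADPH (0.016 mM) and alpha-KG (2 mM) added; 80 min at RT, pH 7.5. Remaining NADPH coupled via diaphorase/resazurin to fluorescence (540/590 nm); concentration-response curves normalized to no-enzyme control.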
# Vif-A3G inh – qHTS for Inhibitors of Vif-A3G Interactions: qHTS; DNA dC->dU-editing enzyme APOBEC-3G (Homo sapiens), Q9HC16; HeLa A3G-eYFP + Vif (tagged APOBEC3G with the HIV-1 protein that degrades it), YFP fluorescence, overnight; Potency, µM (doses to about 46.1 µM), for the others: at the highest dose activity, negative = active, most hits filed as inhibitors; 410,000 tested, 0.076% active; AID 602310, 2012; also: potency is read from the fitted curve at half-maximal effect; % is scaled to controls: 0 for no effect and ±100 for the full control effect; nearly all actives have a fitted effect of over 60% in size
#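 Read-out is eYFP fluorescence (Ex 488/Em 500-530) from Vif-expressing HeLa A3G-eYFP cells; more signal means A3G escaped Vif-mediated degradation. Cells plated overnight, compound pinned in, incubated overnight at 37 deg C.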
# IDH1 autofl – qHTS for Inhibitors of mutant isocitrate dehydrogenase 1 (IDH1): Cherrypicks Autofluorescence Interference; shares compounds with IDH1 R132H inh; Resorufin detection reagent fluorescence interference, cell-free; inhibition of signal, % at 51.2 µM; 750 tested, under 10 active; AID 623980, 2012;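 also: 0% = wells with normal resorufin and full inhibition = wells lacking resorufin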
# WT IDH1 inh – qHTS for Inhibitors of mutant isocitrate dehydrogenase 1 (IDH1): Cherrypicks in WT IDH1 | 750 tested, 9% active | shares compounds with IDH1 R132H inh | Potency, µM (top dose mostly 115 µM), without a hit: top-dose activity change, negative = inhibition, most hits filed as inhibitors | WT IDH1 enzyme, NADPH diaphorase/resazurin fluorescence | AID 623995, 2012;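 also: potency is read from the fitted curve at half-maximal effect; 0% = full WT IDH1 enzyme control and full inhibition = no enzyme wells; nearly all actives have a fitted effect of over 55% in size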
# Target sequence (O75874 whole entry, looked up): as the sequence (O75874 whole entry R132H, stated change not applied) above, with H132R counted along it
# mIDH1 confirm – qHTS for Inhibitors of mutant isocitrate dehydrogenase 1 (IDH1): Confirmation of Cherrypicks | shares compounds with IDH1 R132H inh | IDH1 R132H enzyme, NADPH diaphorase/resazurin fluorescence | Potency, µM (top dose mostly 76.6 µM), for the others: at the highest dose activity change, negative = inhibition, actives largely listed as inhibitors | 750 tested, 83% active; also: potency is read from the fitted curve at half-maximal effect; nearly all actives have a fitted effect of over 50% in size
# * = called active by the depositor; i = inactive; ? = inconclusive; . = not tested or not shown. Unless noted, calls follow the shape of the dose curve; as a rule, active = well fitted curve in the direction sought with a large enough effect; inconclusive = small, poorly fitted or top-dose-only effect, or another doubt; inactive = no such curve, though single readings can be large; an effect the other way counts as inactive or inconclusive.
SMILES,PGK inhibitor,Vif-APOBEC3F blk,LDHA inh,Pin1 inhibitor,IDH1 R132H inh,Vif-A3G inh,IDH1 autofl,WT IDH1 inh,mIDH1 confirm
COCCn1c(SCC(=O)N2CCc3ccccc3C2)nc2cc(Cl)ccc2c1=O,-0.7%,0.0%,-3.1,1.7%,26.1µM*,-0.4%,-7.0,8.2%,11.2µM*
CCCCOc1cccc(C2c3c(-c4cc(C)ccc4O)n[nH]c3C(=O)N2CCOC)c1 (configuration not stated),-9.6%,7.4%,4.1,-10.2%,31.6µM*,-20.0%,-11.0,-0.1%,22.4µM*
CCc1cccc(C)c1NC(=O)c1nn(-c2ccccc2)c(=O)c2ccccc12,.,.,4.8,.,.,.,.,.,.
Cn1cnc2c1c(=O)n(CCCSCc1ccc(Br)cc1)c(=O)n2C,.,.,-17.1,.,.,.,.,.,.
Cc1nn(-c2ccccc2)c2nc(-c3cccs3)cc(C(=O)NN)c12,-8.2%,-0.8%,-2.3,5.7%,52.1µM*,-5.3%,-4.8,1.9%,-4.5%
O=S(=O)(O)c1cc(O)c2cc(Nc3ccccc3)ccc2c1,?,-5.7%,21.4,?,6.1%,1.3%,.,.,.
Cc1nn(-c2ccccn2)c2nc(-c3cccs3)cc(C(=O)NCc3ccco3)c12,-3.6%,-3.7%,1.6,?,-5.2%,1.4%,.,.,.
O=C(NC1CCCCC1)C(c1cccs1)N(C(=O)c1ccccn1)c1ccccc1 (configuration not stated),.,-24.6%,0.1,1.4%,?,-3.2%,-1.2,6.3%,?
Cc1cccc(Oc2ccc(Cl)cc2NC(=O)c2nn(C)c(=O)c3ccccc23)c1,.,.,-1.5,.,.,.,.,.,.
CC(=O)N1CCN(c2ccccc2NC(=O)c2ccc(-c3cccc([N+](=O)[O-])c3)o2)CC1,-5.7%,12.6%,-3.7,-0.4%,?,-10.3%,1.8,2.4%,?
CCOC(=O)c1cc(-c2cccs2)nc2c1c(C)nn2-c1ccccn1,-2.7%,3.8%,-4.9,14.0%,14.7µM*,-13.7%,-1.6,0.8%,20µM*
Cn1c2ccccc2c(=O)c2c(=O)n(C3CCCCC3)c(-c3cccs3)nc21,i,-15.8%,-2.8,-15.7%,36.9µM*,0.0%,11.9,-21.5%,15.8µM*
COc1ccc(C2c3c(n(C)c4ccccc34)C(=O)N2CC(=O)Nc2c(C)cc(C)cc2C)cc1 (configuration not stated),-8.1%,-4.2%,2.6,12.3%,?,1.4%,-4.2,-9.9%,?
c1ccc(-c2csc(NNC3=NCCCCC3)n2)cc1,i,-1.2%,-1.6,2.5%,-24.8%,0.3%,.,.,.
O=C(CNc1nc(Nc2ccccc2)nc(Nc2ccccc2)n1)Nc1ccccc1,.,.,8.7,.,.,.,.,.,.
CCOc1ccc(NC(=O)c2cc(C)nc3ccccc23)cc1OC,.,.,4.5,.,.,.,.,.,.
